# Reference: PubChem BioAssay (NCI)
# The panel holds about 83,000 compounds, 20% with a hit somewhere; the sample as a whole holds those more often.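 Growth was measured after 48 h exposure to one concentration of compound in 96-well plates. Values under 10 count as active.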 Unmarked numbers belong to inactive results. Calls of active or inactive are those of the source.
# How the values were obtained:
# Assay in all cases: NCI-60 one-dose screen, 48 h (100 = growth as untreated, 0 = no growth, -100 = all killed)
# Conditions in all cases: 10 µM unless noted
# [1] = tested on: NCI-H23 lung
# [2] = tested on: NCI-H226 lung
# [3] = tested on: NCI-H322M lung
# [4] = tested on: HOP-62 NSCLC
# [5] = tested on: NCI-H460 lung
# [6] = tested on: HOP-92 NSCLC
# [7] = tested on: NCI-H522 lung
# [8] = tested on: A549/ATCC NSCLC
# [9] = tested on: 786-0 renal
# [10] = tested on: COLO 205 colon
SMILES,growth [1],growth [2],growth [3],growth [4],growth [5],growth [6],growth [7],growth [8],growth [9],growth [10]
Cc1c(Br)cccc1NC(=O)c1sc2nc3c(cc2c1N)CN(Cc1ccccc1)CC3,40.7%,23.7%,41.2%,-2.37% (active),6.71% (active),30.2%,-0.487% (active),21.4%,35.1%,-4.67% (active)
CCOC(=O)c1c(C)nc2c(c1N)/C(=C/c1ccc[nH]1)C(=O)N2Cc1ccc(C(F)(F)F)cc1,51.8%,38.1%,74.4%,23.6%,16.8%,41.1%,43.3%,48.9%,22.9%,75.6%
COC(=O)/C=C1\SC(=Nc2cccc(OC)c2)N(CCc2c[nH]c3ccccc23)C1=O,67.9%,98.2%,76.8%,53%,80.7%,46.6%,28.4%,61.4%,76.7%,75.8%
Cc1cnc(SCc2ccc(Cl)cc2Cl)nc1Nc1ccc(Cl)c(Cl)c1,92.8%,101%,82%,93.4%,92.2%,76%,66.7%,78.2%,92.3%,117%
Cc1nccc2c3ccc(OCc4cn(-c5ccc(Cl)cc5)nn4)cc3n(CC(C)C)c12,14.1%,42%,66.1%,35.6%,17%,8.37% (active),1.04% (active),30.7%,2.68% (active),-22.6% (active)
Nc1ccc(C(=O)Nc2cccc(C(=O)Nc3ccc4c(O)c(N=Nc5ccc(N=Nc6ccc(S(=O)(=O)O)cc6)cc5)c(S(=O)(=O)O)cc4c3)c2)cc1,96.8%,111%,101%,98.5%,105%,108%,92.3%,102%,103%,114%
O=C(O)CCNC1CCCCC1,90.4%,93.9%,115%,91.6%,99.3%,100%,79.7%,102%,101%,95.8%
Cc1ccc(C(=O)/C(=C/c2ccc([N+](=O)[O-])cc2)S(=O)Cc2ccccc2)cc1 (stereo not given),13.6%,47.1%,81.6%,47.9%,22.1%,36.9%,-32% (active),65.1%,-49.5% (active),-26.4% (active)
COc1ccccc1Nc1nnc(-c2ccc(Cl)cc2)o1,63.9%,73.6%,70.5%,47.4%,16.1%,91.1%,16.6%,34.4%,75.8%,35.3%
c1cc(CNC23CC4CC(CC(C4)C2)C3)cc(C[N+](Cc2cccc(CNC34CC5CC(CC(C5)C3)C4)c2)(Cc2cccc(CNC34CC5CC(CC(C5)C3)C4)c2)Cc2cccc(CNC34CC5CC(CC(C5)C3)C4)c2)c1 (stereo not given),42.1% [42 µM],33.5% [42 µM],37.1% [42 µM],33.1% [42 µM],3.83% [42 µM] (active),32.8% [42 µM],-56.4% [42 µM] (active),16.2% [42 µM],18.3% [42 µM],-40.9% [42 µM] (active)
NC[C@@H]1CCN(c2cc3c(cc2F)c(=O)n(N)c(=O)n3Cc2ccc(-c3ccccc3)cc2)C1,87.2%,91.1%,96.8%,77.4%,99.7%,73.6%,68.8%,89.6%,66.2%,88.6%
COc1cc(C)ccc1Oc1nc(Nc2ccc(N3CCOCC3)cc2)ncc1N=Cc1cc(C(F)(F)F)cc(C(F)(F)F)c1,70.4%,55.4%,79.7%,61.1%,44.6%,67.8%,27.3%,70%,76.6%,68.3%
CN(C)CCCn1c2c(c3cc(-c4ccco4)ccc3c1=O)C(=O)c1ccccc1-2,71.8%,77.2%,81.3%,59.2%,46.3%,71.6%,59.9%,67.7%,69.2%,52.9%
CCCCc1n(Cc2ccc3ccccc3n2)cc[n+]1Cc1ccc2ccccc2c1,-1.01% (active),14.2%,30.6%,17.4%,7.73% (active),-33.9% (active),-8.22% (active),27%,20.4%,-74.2% (active)
COC(=O)c1ccc2c(c1)n(Cc1ccc3ccccc3c1)c[n+]2Cc1ccc2ccccc2c1,34.6%,61.3%,57.2%,63.8%,28.6%,-10.7% (active),26.3%,75%,70.3%,3.66% (active)
COc1ccc2c(c1)OC13Oc4cc(OC)ccc4C=C1CCCCC3=C2,91.6%,88.4%,105%,99.3%,94.4%,80.7%,66.2%,73.8%,87.2%,101%
Cc1c(O)c(=O)ccn1-c1nc2ccccc2s1,102%,92.5%,88%,87.3%,99.3%,98.4%,75.4%,92.5%,84.6%,96.4%
COc1ccc(C(=O)c2cc(F)c(F)c(OC)c2F)cc1OC(=O)CCl,58.3%,105%,75.8%,39%,20.5%,52.9%,30.6%,53.8%,89.6%,108%
CC(C)(C)c1nc2c(s1)c1nc(N)ncc1c1ccc(NS(=O)(=O)c3c(F)cccc3F)c(F)c12,78.5%,65.4%,60.4%,84.1%,52.5%,44.1%,50.3%,55.8%,66.1%,4.03% (active)
CC1CCCN(CCCCCOc2ccc3oc4ccc(Cl)cc4c(=O)c3c2)C1 (stereo not given),78.6%,104%,84.4%,85.7%,54.5%,88.8%,71.1%,76.1%,68.2%,57.5%
C=C1C(=O)O[C@H]2[C@H]1CC/C(COC(=O)NCC(=O)Nc1ccc(OC)c(C(N)=O)c1O)=C\CC[C@@]1(C)O[C@@H]21,95.6%,83.3%,92.2%,85.4%,97%,14.6%,-25.1% (active),86.3%,58.7%,10.8%
COc1ccc(/C=C/C(=O)/C=C(/C=C/c2ccc(OC)c(OC)c2)OB(F)F)cc1OC,52.3%,57.1%,103%,83.5%,21.8%,56.8%,-32.4% (active),60.8%,12.5%,-23.2% (active)
S=c1ssnc1-c1cc2ccccc2o1,84.3%,92.9%,91.8%,86.7%,70%,4.61% (active),79.2%,88.2%,24.1%,83.6%
COc1ccc(-c2nnc(N3CCN(C(=O)CN4CCN(c5ccc(OC)cc5)CC4)CC3)nc2-c2ccc(OC)cc2)cc1,21.4%,-81.4% (active),32.6%,1.58% (active),29.3%,-62.9% (active),-84.5% (active),59.1%,26.3%,19%
COc1cc2c(cc1OC)C(Sc1ccc(Cl)cc1)c1c(nc(N)c(C#N)c1N)O2 (stereo not given),-20.2% (active),16.2%,42.1%,63%,-55% (active),20.1%,-67.6% (active),44.1%,-17.1% (active),-65.6% (active)
COc1cc(/C=C/C(=O)/C=C/c2cc3ccc(Cl)cc3[nH]c2=O)ccc1O,61.2%,80.1%,92.2%,114%,53.3%,77.4%,66.4%,79.8%,30.8%,105%
